Screening results from PubChem BioAssay.
Shown are actives, neighbours in structure and some others; about 3.1% of the full set was active somewhere.
TWEAK Fn14 block = inhibitors of TWEAK-Fn14 interaction signaling; inhibition, % at 10 µM; 360,000 tested, 2% active; TWEAK-stimulated Fn14 reporter cells, luciferase luminescence, 8 h; in the data active = inhibition above about 50%
LGR2 antag = blocks bursicon-induced cAMP signaling via Drosophila LGR2; HEK293 LGR2, CRE-luciferase, bursicon-stimulated, 4 h; inhibition, % at 9.99 µM; 380,000 tested, 0.35% active;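 active = drop in luminescence signal, shown as inhibition above about 50% in the replicate tests, limit read from the data, passing the limit was not always enough; inconclusive = probably only some replicates passing the limit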;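 also: agonist challenge used bursicon conditioned medium at about half maximal strength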
EWS-Fli inh = inhibitors of EWS/Fli oncoprotein transcriptional activity; A673 NR0B1-luciferase reporter, viability-normalised; inhibition, % at 12.6 µM; 350,000 tested, 0.67% active; AID 651661;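 active = mean inhibition of at least 50% after viability correction, with every replicate also passing that limit; inconclusive = mean reaches 50% but only one of two replicates passes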;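 also: firefly luciferase signal divided by Alamar Blue viability fluorescence both relative to DMSO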
TROY signal inh = blocks TROY-dependent signaling in reporter cells; Q293 LMP1-TROYcd NF-kB luciferase reporter, 4 h; AID 1347056; inhibition, % at 10 µM; 360,000 tested, 0.98% active;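 active = compounds whose plate-normalised and pattern-corrected inhibition of the luciferase reporter signal at the single screening dose is 50% or more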
PAX8 inh HTS = inhibitors of PAX8 transcriptional activity in RMG-I cells. RMG-I TPO-luciferase reporter, SteadyGlo, 24 h. inhibition, % at 12.6 µM. 360,000 tested, 1.2% active;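 active = mean replicate inhibition at least 60% with every replicate also reaching 60%; inconclusive = only one of the two criteria is met; inactive = mean below 60% and not all replicates reaching 60%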;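 also: luciferase light reporting Pax8 driven TPO promoter activity; plate controls were median of neutral control wells for no effect and mitoxantrone controls for full effect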
EBV LMP1 NFkB = Epstein-Barr LMP1 NF-kappaB reporter inhibition | LMP1-induced NF-kappaB luciferase reporter cells, luminescence | inhibition, % at 12.5 µM | 350,000 tested, 0.69% active; in the data active = inhibition above about 41%; inconclusive = no clear call, values can overlap the other calls;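 also: 0% = neutral control wells and 100% = reference inhibitor control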
* hit, by the source's call; ? = inconclusive; / = not tested or not shown.

SMILES	TWEAK Fn14 block	LGR2 antag	EWS-Fli inh	TROY signal inh	PAX8 inh HTS	EBV LMP1 NFkB
C[C@@H]1CCCCO[C@@H](CN(C)C(=O)Nc2cccc3ccccc23)[C@H](C)CN([C@H](C)CO)C(=O)c2cc(NS(=O)(=O)c3ccc(Cl)cc3)ccc2O1	/	3.1	7.7	/	94.1*	/
O=C(CN(Cc1cccs1)S(=O)(=O)c1ccc(S(=O)(=O)NC2CCCCC2)cc1)Nc1ccccc1	69.3*	29.2	/	26.8	11.2	1.9
COc1ccc(-n2c(C)cc(/C=C3/SC(=S)N(C)C3=O)c2C)cc1	69.7*	/	-19.5	51.9*	-15.9	-3.5
COc1ccc(C(=O)NCCn2cc(SCC(=O)NCC3CCCO3)c3ccccc32)cc1 (stereo unspecified)	84.5*	-15.3	-35.1	59.2*	-60.5	-6.1
Cc1noc(C)c1S(=O)(=O)Nc1ccc2c(c1)CC(=O)N([C@H](C)CO)C[C@H](C)[C@H](CN(C)C(=O)Nc1ccc(C(F)(F)F)cc1)O2	/	-2.4	-4.0	/	-13.4	/
C[C@H](CO)N1C[C@H](C)[C@@H](CN(C)C(=O)Nc2ccc3c(c2)OCO3)Oc2ccc(NC(=O)CCN3CCOCC3)cc2CC1=O	/	3.0	-7.9	/	-23.7	/
Cc1ccc(OCC(O)CNC2CCCC2)c(C)c1 (stereo unspecified)	-6.2	-3.4	5.0	-10.1	2.7	-3.0
Cc1ccc(N2CC(C(=O)NCc3cccnc3)CC2=O)cc1 (stereo unspecified)	2.2	/	/	4.7	/	-3.0
Cc1cc(C)n(-c2nc(Nc3ccccc3C(F)(F)F)nc(-n3nc(C)cc3C)n2)n1	81.4*	/	/	79.5*	/	33.4
COc1cccc(C(=O)Nc2ccc(NC(=O)C(C)(C)C)cn2)c1	75.4*	/	/	65.0*	/	36.6
COc1ccc(NS(=O)(=O)c2cccc(NC(=O)CCC(=O)c3ccc(Cl)cc3)c2)cc1	74.7*	/	4.6	34.4	28.6	14.7
Cn1nc(C(F)(F)F)c2cc(C(=O)Nc3ccc(F)cc3)sc21	-33.5	4.3	-2.4	8.8	3.6	0.0
Cc1noc(C)c1S(=O)(=O)N(C)C[C@@H]1Oc2ccc(NS(=O)(=O)c3ccc(F)cc3)cc2C(=O)N([C@H](C)CO)C[C@@H]1C	/	-0.3	-5.0	/	/	/
COc1cccc(C#Cc2ccc([C@H]3[C@@H](CO)N4C(=O)CN(C(=O)C5CC5)C[C@H]34)cc2)c1	/	-3.9	29.8	/	-5.9	/
CS(=O)(=O)c1ncc(Cl)c(C(=O)Nc2ccc3ccccc3c2)n1	81.8*	/	84.2*	64.9*	88.6*	26.7
COc1cc(-c2nc(-c3ccccc3)c(-c3cccs3)[nH]2)cc(OC)c1OC	66.1*	/	/	7.6	/	5.6
C[C@@H]1CN([C@H](C)CO)C(=O)c2cc(NC(=O)Cc3cn(C)c4ccccc34)ccc2O[C@@H]1CN(C)Cc1ccc(-c2ccccc2)cc1	/	6.0	-4.5	/	/	/
COc1ccc(S(=O)(=O)Nc2ccc3c(c2)CC(=O)N([C@H](C)CO)C[C@@H](C)[C@H](CN(C)S(C)(=O)=O)O3)cc1	/	10.6	-9.9	/	-22.1	/
COc1cccc(/C=N/Nc2ccc([N+](=O)[O-])cn2)c1O	89.5*	67.1*	-26.9	56.0*	90.8*	51.8*
CCOC(=O)c1ccc(NC(=O)COc2ccccc2CNCCc2ccccc2)cc1	-13.5	71.4*	19.5	-3.4	8.5	-54.6
c1ccc2sc(NN=C3CCCCCC3)nc2c1	76.2*	55.4*	46.3	76.3*	-57.2	0.8
CCOC(=O)C1(Cc2ccc(OC)cc2)CCN(C(=O)CN2CCOC2=O)CC1	-24.6	-27.4	-52.5	-23.1	-18.2	-5.2
N#Cc1ccc(-c2ccc3c(c2)[C@H]2[C@H](CCN2C(=O)C2CC2)[C@@H](CO)N3)cc1	/	-14.3	2.0	/	-27.2	/
Cc1nc(N2CCN(c3ccccn3)CC2)c2c(C)c(C(=O)Nc3c(F)cc(F)cc3Br)sc2n1	64.8*	10.7	/	28.2	41.9	8.5
C[C@@H]1CN([C@@H](C)CO)C(=O)c2cc(NC(=O)Nc3ccccc3)ccc2O[C@H]1CN(C)C(=O)Nc1cccc2ccccc12	48.1	11.1	8.7	51.7*	/	58.2*
SMILES	TWEAK Fn14 block	LGR2 antag	EWS-Fli inh	TROY signal inh	PAX8 inh HTS	EBV LMP1 NFkB
COc1ccc2c3c(n(C)c2c1)[C@@H](CO)N(C(=O)C1CC1)CC31CCN(Cc2cccc(F)c2)CC1	/	3.8	4.6	/	34.9	/
COc1ccc(CCNC(=O)c2ccc3ccccc3n2)cc1OC	-3.3	/	-0.2	-8.1	-4.0	17.9
CC(C)NC(=O)N(C)C[C@H]1Oc2c(NC(=O)c3nc4ccccc4s3)cccc2C(=O)N([C@H](C)CO)C[C@@H]1C	/	-11.7	8.4	/	/	/
CC(C)(C)c1cc(/C=N/O)cc(C(C)(C)C)c1O	53.7*	10.7	-2.6	36.7	-15.9	9.8
Nc1ccn([C@H]2C[C@H](O)[C@@H](CO)O2)c(=O)n1	3.0	9.1	-4.4	-9.4	16.6	4.0
CC(Oc1ccccc1)C(=O)NC1C(=O)N2C1SC(C)(C)C2C(=O)O (stereo unspecified)	-1.9	6.9	-0.3	4.0	-2.6	9.2
COc1ccc(OC)c(Nc2nc(N)nc(CCl)n2)c1	7.0	22.1	?	0.5	118.0*	6.4
O=[N+]([O-])c1ccc(/C=N/Nc2ncccc2[N+](=O)[O-])s1	10.9	-30.1	-65.6	-21.4	-2.6	-25.8
CCCNC(=O)N1CC2(CN(Cc3ccc(OC)cc3)C2)c2c(n(C)c3cc(OC)ccc23)[C@@H]1CO	/	-18.4	-0.8	/	/	/
Cc1ccnc2c1ccc1ccccc12	-28.9	-18.4	-7.1	20.1	-0.3	6.1
CCOC(=O)C1CCCN(c2ccc(NC(=O)c3snc4c(=O)[nH]c(C)nc34)cc2)C1 (stereo unspecified)	-27.9	-7.8	1.9	51.4*	/	-53.9
NS(=O)(=O)c1ccc(NC(=O)c2cc(Cl)sc2Cl)cc1	-14.1	-7.4	8.2	-7.2	62.8*	0.7
CCC(=O)N1CC2(C1)CN(S(C)(=O)=O)[C@@H](CO)c1[nH]c3cc(OC)ccc3c12	/	4.1	8.7	/	/	/
COc1ccc(CCNc2ncnc3c2oc2ccccc23)cc1OC	90.9*	18.7	6.7	57.3*	/	13.8
COc1ccc(S(=O)(=O)Nc2ccc3c(c2)C(=O)N([C@H](C)CO)C[C@@H](C)[C@@H](CN(C)C(=O)Nc2ccccc2)OCCCC[C@@H](C)O3)cc1	/	-9.0	8.4	/	-19.5	/
C[C@@H](NC(=O)C[C@@H]1CC[C@@H](NC(=O)c2cccnc2)[C@@H](CO)O1)c1ccccc1	/	-3.9	7.1	/	-3.3	/
